Source: the supplement of paper PMC10849652
The full data set covers some 7,900 targets. This sample favours those with a hit. About 0.6% of all pairs of compound and target were hits.

compound: O=C(CCCCCCNC(=O)c1cnc(N(c2ccccc2)c2ccccc2Cl)nc1)NO [citarinostat]; test: log2 fold change, soluble protein after heating vs DMSO (PISA); higher = thermal stabilisation; K562 cells, 10 uM, 30 min; active = over 0.2 and 3.5 SD of the protein, either way, in both replicates (recomputed)
How it was run: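 K562 cells at 2×10^6 cells/mL were given 10 μM compound for 30 min. Aliquots then went through 3 min of heating across 48°C-58°C, were pooled, and were extracted in PBS with 0.5% NP-40 at 4°C, and the supernatant after 21,000xg for 90 min was quantified by TMTpro 16plex LC-MS/MS with channel sums equalised. Thermal stability relative to control samples, from duplicates, is given as log2 fold change.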

Chain of UniProt P46108 (P46108 whole entry, looked up): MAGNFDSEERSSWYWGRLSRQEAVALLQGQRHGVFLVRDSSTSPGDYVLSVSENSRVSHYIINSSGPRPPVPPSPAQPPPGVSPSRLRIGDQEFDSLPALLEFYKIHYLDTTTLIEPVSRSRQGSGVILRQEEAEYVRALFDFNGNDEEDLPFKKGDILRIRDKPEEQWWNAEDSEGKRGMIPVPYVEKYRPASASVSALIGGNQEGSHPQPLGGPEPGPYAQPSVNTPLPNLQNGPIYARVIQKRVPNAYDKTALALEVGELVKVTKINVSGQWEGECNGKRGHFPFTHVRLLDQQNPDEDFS
Chain of UniProt P20674 (P20674 whole entry, looked up): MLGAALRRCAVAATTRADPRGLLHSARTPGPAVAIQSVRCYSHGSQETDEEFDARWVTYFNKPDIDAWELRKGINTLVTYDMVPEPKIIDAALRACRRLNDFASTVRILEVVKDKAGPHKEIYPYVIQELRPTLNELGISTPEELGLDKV
Chain of UniProt P51790 (P51790 whole entry, looked up): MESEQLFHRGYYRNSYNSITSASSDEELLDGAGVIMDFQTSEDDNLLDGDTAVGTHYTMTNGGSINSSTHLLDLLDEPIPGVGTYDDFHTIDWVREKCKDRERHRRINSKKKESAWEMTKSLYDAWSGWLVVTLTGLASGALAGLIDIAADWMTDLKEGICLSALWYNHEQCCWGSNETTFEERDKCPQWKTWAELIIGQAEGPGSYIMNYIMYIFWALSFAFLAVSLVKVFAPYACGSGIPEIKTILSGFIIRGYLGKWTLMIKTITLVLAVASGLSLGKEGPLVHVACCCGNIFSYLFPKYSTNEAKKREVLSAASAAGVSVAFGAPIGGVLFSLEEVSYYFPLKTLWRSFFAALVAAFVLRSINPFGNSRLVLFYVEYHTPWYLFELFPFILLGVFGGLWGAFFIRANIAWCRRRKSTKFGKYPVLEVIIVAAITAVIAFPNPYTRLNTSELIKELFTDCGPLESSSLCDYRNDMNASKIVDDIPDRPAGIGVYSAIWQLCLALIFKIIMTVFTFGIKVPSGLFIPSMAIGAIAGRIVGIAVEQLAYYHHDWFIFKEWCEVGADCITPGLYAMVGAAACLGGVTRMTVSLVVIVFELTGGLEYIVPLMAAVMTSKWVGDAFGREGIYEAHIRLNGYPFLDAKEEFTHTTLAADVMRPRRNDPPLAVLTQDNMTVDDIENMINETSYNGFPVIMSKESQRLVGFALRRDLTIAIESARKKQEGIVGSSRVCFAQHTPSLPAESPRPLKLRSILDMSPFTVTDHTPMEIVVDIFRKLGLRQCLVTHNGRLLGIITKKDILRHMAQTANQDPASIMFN
Chain of UniProt Q9Y6H1 (Q9Y6H1 whole entry, looked up): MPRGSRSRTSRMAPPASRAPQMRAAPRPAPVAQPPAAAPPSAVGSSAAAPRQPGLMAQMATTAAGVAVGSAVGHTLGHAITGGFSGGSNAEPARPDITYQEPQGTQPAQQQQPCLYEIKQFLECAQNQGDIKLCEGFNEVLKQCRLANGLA
Chain of UniProt Q99439 (Q99439 whole entry, looked up): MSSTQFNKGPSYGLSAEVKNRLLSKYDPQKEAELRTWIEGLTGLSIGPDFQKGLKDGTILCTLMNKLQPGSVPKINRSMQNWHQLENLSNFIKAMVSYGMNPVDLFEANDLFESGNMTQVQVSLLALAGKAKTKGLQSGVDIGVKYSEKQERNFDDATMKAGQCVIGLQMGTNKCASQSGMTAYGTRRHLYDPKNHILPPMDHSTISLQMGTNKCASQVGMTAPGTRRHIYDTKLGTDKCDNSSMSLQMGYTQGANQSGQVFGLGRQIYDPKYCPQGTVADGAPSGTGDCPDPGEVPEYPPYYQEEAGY
Chain of UniProt O75909 (O75909 whole entry, looked up): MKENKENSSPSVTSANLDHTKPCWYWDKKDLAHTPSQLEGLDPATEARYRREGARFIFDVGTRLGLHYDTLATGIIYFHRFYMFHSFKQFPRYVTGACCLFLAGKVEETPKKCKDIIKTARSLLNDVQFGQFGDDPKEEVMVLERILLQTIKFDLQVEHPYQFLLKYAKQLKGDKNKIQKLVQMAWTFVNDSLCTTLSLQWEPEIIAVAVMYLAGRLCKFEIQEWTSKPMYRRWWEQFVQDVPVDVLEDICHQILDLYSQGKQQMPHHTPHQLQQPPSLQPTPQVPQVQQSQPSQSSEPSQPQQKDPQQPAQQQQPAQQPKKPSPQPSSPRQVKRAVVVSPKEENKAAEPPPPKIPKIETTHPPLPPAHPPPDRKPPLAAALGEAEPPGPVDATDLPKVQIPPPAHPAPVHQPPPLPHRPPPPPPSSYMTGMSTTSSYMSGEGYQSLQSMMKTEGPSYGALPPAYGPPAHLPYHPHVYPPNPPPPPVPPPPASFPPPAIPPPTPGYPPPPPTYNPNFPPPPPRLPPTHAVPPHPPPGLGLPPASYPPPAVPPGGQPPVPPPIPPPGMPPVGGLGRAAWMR
Chain of UniProt Q9BT78 (Q9BT78 whole entry, looked up): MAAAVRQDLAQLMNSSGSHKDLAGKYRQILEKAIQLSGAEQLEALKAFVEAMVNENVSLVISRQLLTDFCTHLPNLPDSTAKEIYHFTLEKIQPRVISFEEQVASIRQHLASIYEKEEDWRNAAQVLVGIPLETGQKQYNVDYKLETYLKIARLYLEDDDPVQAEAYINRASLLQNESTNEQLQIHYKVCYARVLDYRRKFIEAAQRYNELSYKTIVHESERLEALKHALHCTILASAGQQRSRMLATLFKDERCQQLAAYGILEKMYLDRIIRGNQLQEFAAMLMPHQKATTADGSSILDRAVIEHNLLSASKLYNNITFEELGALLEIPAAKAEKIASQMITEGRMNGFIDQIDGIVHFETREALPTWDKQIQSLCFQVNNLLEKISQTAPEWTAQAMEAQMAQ
Chain of UniProt P48509 (P48509 whole entry, looked up): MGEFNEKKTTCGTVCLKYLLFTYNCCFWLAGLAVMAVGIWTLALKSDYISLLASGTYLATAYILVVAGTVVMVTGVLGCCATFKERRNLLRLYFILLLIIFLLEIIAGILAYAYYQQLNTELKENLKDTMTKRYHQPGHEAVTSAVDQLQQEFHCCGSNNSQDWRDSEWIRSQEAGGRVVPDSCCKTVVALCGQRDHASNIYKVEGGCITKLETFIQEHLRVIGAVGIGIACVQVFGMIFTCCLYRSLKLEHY
Chain of UniProt P86791 (P86791 whole entry, looked up): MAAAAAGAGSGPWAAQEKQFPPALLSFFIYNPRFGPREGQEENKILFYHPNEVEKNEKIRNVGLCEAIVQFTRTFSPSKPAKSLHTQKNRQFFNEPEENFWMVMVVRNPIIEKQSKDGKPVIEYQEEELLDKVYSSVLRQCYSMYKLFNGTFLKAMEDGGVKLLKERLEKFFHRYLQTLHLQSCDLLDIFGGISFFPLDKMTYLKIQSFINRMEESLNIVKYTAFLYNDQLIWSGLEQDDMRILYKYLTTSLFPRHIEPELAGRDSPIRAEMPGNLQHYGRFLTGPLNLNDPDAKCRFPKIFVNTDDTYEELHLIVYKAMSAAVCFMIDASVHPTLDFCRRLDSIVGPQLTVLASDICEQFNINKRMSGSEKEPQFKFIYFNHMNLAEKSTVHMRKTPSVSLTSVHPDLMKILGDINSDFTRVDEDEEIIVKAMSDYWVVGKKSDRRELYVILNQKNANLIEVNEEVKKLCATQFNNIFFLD
Chain of UniProt Q9UNS2 (Q9UNS2 whole entry, looked up): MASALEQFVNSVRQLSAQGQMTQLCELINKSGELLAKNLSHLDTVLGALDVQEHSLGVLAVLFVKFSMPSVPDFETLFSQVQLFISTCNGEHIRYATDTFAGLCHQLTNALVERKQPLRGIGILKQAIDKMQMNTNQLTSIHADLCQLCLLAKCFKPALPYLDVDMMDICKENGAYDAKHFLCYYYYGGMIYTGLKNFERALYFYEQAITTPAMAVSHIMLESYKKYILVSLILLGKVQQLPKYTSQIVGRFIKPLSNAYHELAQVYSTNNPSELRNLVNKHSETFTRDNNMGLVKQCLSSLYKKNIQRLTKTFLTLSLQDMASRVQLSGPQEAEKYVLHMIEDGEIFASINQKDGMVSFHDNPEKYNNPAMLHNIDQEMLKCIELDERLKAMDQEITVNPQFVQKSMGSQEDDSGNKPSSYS
Chain of UniProt Q8N1A6 (Q8N1A6 whole entry, looked up): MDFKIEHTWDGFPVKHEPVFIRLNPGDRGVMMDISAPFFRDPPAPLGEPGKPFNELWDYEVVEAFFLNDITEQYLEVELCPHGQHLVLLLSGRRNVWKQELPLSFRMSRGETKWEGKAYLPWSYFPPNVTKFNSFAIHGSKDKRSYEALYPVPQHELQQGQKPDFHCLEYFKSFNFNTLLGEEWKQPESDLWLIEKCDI
Chain of UniProt Q9Y3X0 (Q9Y3X0 whole entry, looked up): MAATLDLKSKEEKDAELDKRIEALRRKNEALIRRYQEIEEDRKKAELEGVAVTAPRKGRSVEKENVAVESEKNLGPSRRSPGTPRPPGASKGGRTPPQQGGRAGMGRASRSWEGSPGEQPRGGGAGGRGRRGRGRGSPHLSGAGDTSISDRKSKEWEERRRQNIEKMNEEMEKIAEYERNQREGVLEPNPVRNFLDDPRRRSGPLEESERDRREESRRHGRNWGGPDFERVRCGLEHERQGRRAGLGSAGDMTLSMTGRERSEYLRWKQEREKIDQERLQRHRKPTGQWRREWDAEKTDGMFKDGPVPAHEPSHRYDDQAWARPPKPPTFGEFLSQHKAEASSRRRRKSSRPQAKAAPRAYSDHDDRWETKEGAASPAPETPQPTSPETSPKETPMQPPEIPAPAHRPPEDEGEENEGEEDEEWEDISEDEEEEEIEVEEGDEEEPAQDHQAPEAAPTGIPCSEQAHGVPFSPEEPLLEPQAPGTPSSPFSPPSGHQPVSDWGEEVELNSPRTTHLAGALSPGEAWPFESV
Chain of UniProt P41208 (P41208 whole entry, looked up): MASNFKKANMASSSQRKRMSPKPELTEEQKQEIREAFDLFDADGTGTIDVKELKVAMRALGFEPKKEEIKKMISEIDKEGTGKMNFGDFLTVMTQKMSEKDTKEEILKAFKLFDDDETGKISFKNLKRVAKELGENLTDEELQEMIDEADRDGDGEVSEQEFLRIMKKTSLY
Chain of UniProt P14854 (P14854 whole entry, looked up): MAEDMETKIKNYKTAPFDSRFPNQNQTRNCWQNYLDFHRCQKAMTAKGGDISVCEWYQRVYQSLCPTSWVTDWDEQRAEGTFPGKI

log2 fold change, inactive:
CD151 (UniProt P48509) -0.007
CBX1 (UniProt P83916) -0.035
CHCHD2 (UniProt Q9Y6H1) 0.018
CCNK isoform 4 (UniProt O75909) -0.007
CBR1 (UniProt P16152) 0.033
CASP2 (UniProt P42575) 0.058
COCH (UniProt O43405) -0.084
CTBS (UniProt Q01459) -0.026
CDKN2AIP (UniProt Q9NXV6) 0.013
CBS (UniProt P35520) -0.058
COMT (UniProt P21964) 0.052
CCDC9 (UniProt Q9Y3X0) -0.069
CHD4 isoform 2 (UniProt Q14839) 0.063
COX5A (UniProt P20674) -0.041
CLCN3 (UniProt P51790) 0.011
C4A (UniProt P0C0L4) -0.071
CCAR2 isoform 2 (UniProt Q8N163) 0.033
COPS4 (UniProt Q9BT78) 0.031
CDK16 isoform 2 (UniProt Q00536) 0.061
COPS3 (UniProt Q9UNS2) 0.014
C4orf33 (UniProt Q8N1A6) 0
COPS8 (UniProt Q99627) 0.056
CDK5RAP3 isoform 4 (UniProt Q96JB5) 0.065
CCZ1 (UniProt P86791) -0.011
CSTF2 (UniProt P33240) -0.011
COX6B1 (UniProt P14854) -0.007
CNDP2 (UniProt Q96KP4) 0.023
CPQ (UniProt Q9Y646) 0.038
CA1 (UniProt P00915) 0.074
CNN2 (UniProt Q99439) 0.061
CSNK2A2 (UniProt P19784) 0.011
CNOT2 (UniProt Q9NZN8) 0.026
CRK (UniProt P46108) 0.061
CETN2 (UniProt P41208) -0.1
CPSF1 (UniProt Q10570) -0.025
CSTF3 (UniProt Q12996) -0.021
